According to PubChem BioAssay (NCATS):
Values joined by “and” are separate entries in the source; they are usually repeats but may differ in a detail not shown here. Equal values may be shown once. Results filed as inconclusive are left out. Active and inactive are the calls of the source. Calls follow the shape of the dose curve; as a rule, active = well fitted inhibition curve with a large enough effect; inconclusive = small, poorly fitted or top-dose-only effect; inactive = flat fitted curve, though single readings scatter.

Experiment: P-glycoprotein substrates identified in KB-8-5-11 adenocarcinoma cell line, qHTS therapeutic library screen (AID 1346987); also: nearly all actives have a fitted effect of over 65% in size
Details: KB-8-5-11 (P-gp overexpressing) viability, CellTiter-Glo, 72 h; series mostly up to 44.5 µM; activity change, negative = cytotoxicity: at the top concentration
In short: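 Human cervical adenocarcinoma KB-8-5-11 cells, selected in colchicine to over-express P-gp and assayed without it, were exposed for 72 h to titrated compounds. An ATP-based luminescent viability signal gave AC50.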
% is scaled to controls: 0 for no effect and ±100 for the full control effect; potency is read from the fitted curve at half-maximal effect.

SMILES | outcome | activity change, negative = cytotoxicity | Potency
COc1cc2c(cc1O)[C@H](c1ccc(O[C@@H]3O[C@H](CO)[C@@H](O)[C@H](O)[C@H]3O)c(OC)c1)[C@@H](CO)[C@](O)(CO)C2 | inactive [at 17.3 µM] | – | –
COc1cc(O)c2c(c1)C1=CC(O)C(O)CC1(C)OC2=O (stereo not drawn) | – | -0.926% (inactive) | –
CCOC(=O)C(CCc1ccccc1)NC(C)C(=O)N1C(=O)N(C)CC1C(=O)O (stereo not drawn) | inactive | – | –
COC(=O)C1=COC(OC2OC(CO)C(O)C(O)C2O)C2C1C=CC2(O)CO (stereo not drawn) | inactive [at 17.3 µM] | – | –
C=C1C(O)C[C@@H]2C(C(=O)O)=CO[C@@H](O[C@@H]3O[C@H](CO)[C@@H](O)[C@H](O)[C@H]3OC(=O)c3ccc(O)cc3)[C@H]12 (stereo partly drawn) | inactive [at 17.3 µM] | – | –
C=C1CC2C(C)(CCC(=O)O)C(C(C)(C)O)CCC2(C)C2C(=O)OC(C)(C(=O)OC)C(=O)C12C (stereo not drawn) | inactive [at 17.3 µM] | – | –
C/C1=C\CC[C@H](C)CCO[C@@H]2O[C@H](CO[C@@H]3OC[C@](O)(COC1=O)[C@H]3O)[C@@H](O)[C@H](O)[C@H]2O | inactive [at 17.3 µM] | – | –
COc1cc(Nc2nc3ccccc3nc2NS(=O)(=O)c2ccc(NC(=O)c3ccc(OC)c(C)c3)cc2)cc(OC)c1 | – | -0.164% (inactive) | –
CC(C)(C)NS(=O)(=O)c1cncc(-c2cc(F)c3nc(N)nn3c2)c1 | – | 6.93% (inactive) | –
CC(O)(CC(=O)O)CC(=O)OCc1ccc(O[C@@H]2O[C@H](CO)[C@@H](O)[C@H](O)[C@H]2O)cc1 (stereo partly drawn) | inactive [at 17.3 µM] | – | –
CC1(C)C=CN2C(=O)C3=CCCN3C(=O)[C@@H]2C[C@@]12Nc1ccccc1C2=O | – | -0.502% (inactive) | –
COc1c2c(c(C)c3c1C(=O)OC3)O[C@@]1(C)CC(O)C(C(C)(C)O)[C@](C)(CCC(=O)O)[C@H]1C2 (stereo partly drawn) | inactive [at 17.3 µM] | – | –
C=C1[C@H](OC(C)=O)[C@H]2[C@@H](OC(C)=O)[C@](C)(OC(C)=O)C[C@]2(OC(C)=O)C(=O)[C@H](C)/C=C/C(C)(C)C(=O)[C@H](OC(=O)C(C)CC)[C@H]1OC(C)=O (stereo partly drawn) | – | -14.6% [at 17.3 µM] (inactive) | –
CC(=O)c1c(O)cc(O[C@@H]2O[C@H](CO)[C@@H](O)[C@H](O)[C@H]2O)cc1O | inactive | – | –
CCn1cc(NC(=S)Nc2cc(Cl)ccc2OC)c(C(N)=O)n1 | – | -3.59% (inactive) | –
CC(C)=CCC(O)/C(C)=C/CO[C@@H]1O[C@H](CO)[C@@H](O)[C@H](O)[C@H]1O (stereo partly drawn) | – | 4.79% (inactive) | –
CC(=O)C1=CCC2C3CCC4CC(O[C@@H]5O[C@H](CO)[C@@H](O[C@@H]6O[C@@H](C)[C@H](O)[C@@H](O)[C@H]6O)[C@H](O)[C@H]5O[C@@H]5O[C@H](CO)[C@@H](O)[C@H](O)[C@H]5O)CCC4(C)C3CCC12C (stereo partly drawn) | inactive [at 17.3 µM] | – | –
COC(=O)C1=CO[C@@H](O[C@@H]2O[C@H](CO)[C@@H](O)[C@H](O)[C@H]2O)[C@@H]2C(COC(C)=O)=C[C@H](O)[C@H]12 | inactive [at 17.3 µM] | – | –
Nc1ccc(/C=C/C(=O)NCc2cc3cc(-c4ccc(C(=O)N5CCC(F)(F)CC5)cc4)cc(-c4ccc(F)cc4)c3o2)cn1 | – | – | 5.17 µM (active) and 5.8 µM (active)
COC1=CC(=O)CC(C)C12Oc1cc(OC)cc(O)c1C2=O (stereo not drawn) | inactive | – | –
COc1cc2ncnc(Nc3cccc(O)c3)c2cc1OC | – | 8.38% (inactive) | –
CCC(O)(C(=O)OCc1ccccc1NC(=O)CCC(=O)O)C(C)O (stereo not drawn) | – | 2.95% (inactive) | –
C=C(C)C(=O)O[C@H]1C[C@@](C)(O)C(=O)CC(O)/C(C)=C\[C@H]2OC(=O)C(=C)[C@H]12 (stereo partly drawn) | – | -18.4% (inactive) | –
CC(O)CO[C@@H]1O[C@H](CO)[C@@H](O)[C@H](O)[C@H]1O (stereo partly drawn) | – | 3.85% (inactive) | –
CC(=O)C12OC(C)(C)OC1CC1C3CCC4=CC(=O)C=CC4(C)C3(F)C(O)CC12C (stereo not drawn) | – | 0.381% (inactive) | –
CC(=O)O[C@H]1[C@H](O[C@H]2[C@@H]3C=CO[C@@H](O[C@@H]4O[C@H](CO)[C@@H](O)[C@H](O)[C@H]4O)[C@@H]3[C@@]3(CO)O[C@@H]23)O[C@@H](C)[C@H](OC(=O)/C=C/c2ccccc2)[C@H]1OC(=O)/C=C/c1ccccc1 | inactive [at 9.29 µM] | – | –
C=C(C(=O)O)[C@H]1C[C@]2(C)[C@@H](O)CC[C@]23O[C@H]1C[C@@H]3C | – | 2.64% (inactive) | –
CC1CC[C@]2(C(=O)O)CC[C@]3(C(=O)O)C(=CCC4[C@@]5(C)CC[C@H](OC6OC(C)C(O)C(OC7OC(CO)C(O)C(O)C7O)C6O)C(C)(C)C5CC[C@]43C)C2C1C (stereo partly drawn) | inactive [at 17.3 µM] | – | –
